Results reported in PubChem BioAssay AID624117 (National Center for Advancing Translational Sciences (NCATS), 2012).
Results filed as inconclusive are left out. Unmarked numbers belong to inactive results. The source made the active and inactive calls. Calls follow the shape of the dose curve; as a rule, active = well fitted curve in the direction sought with a large enough effect; inconclusive = small, poorly fitted or top-dose-only effect, or another doubt; inactive = no such curve, though single readings can be large or run the other way.
Potency is read from the fitted curve at half-maximal effect.

Assay: qHTS Assay for Rab9 Promoter Activators: Hit Validation Using Renilla Luciferase Read-Out; as to activation (negative = inhibition): % of control where 0% means no effect
Settings: Huh7 NPC1 promoter Renilla luciferase reporter, 24 h; series mostly up to 76.9 µM; activation (negative = inhibition): at the top concentration
Summary of the method: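 Hit validation in Huh7 NPC promoter-luciferase reporter line: compound treatment 24 h at 37 deg C, then luminescence measured after 10 min room-temperature incubation with […] reagent.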
In the case of `CCN(Cc1nc2cc(Cl)ccc2c(=O)[nH]1)C(=O)C1CC(=O)N(c2cccc3ccccc23)C1` (centres undefined), the “activation (negative = inhibition)” value is reported as 3.31%. With `Cc1ccc2nc(Nc3ccc(Cl)cc3)c3nncn3c2c1` the “activation (negative = inhibition)” value was -1.87%. With `CCOC(=O)c1ccc(-c2nnc(-c3ccc(Cl)cc3Cl)o2)cc1` the “activation (negative = inhibition)” value was -4.69%. For `CC(=O)Nc1ccc(-c2csc(Nc3ncccn3)n2)cc1`, the “activation (negative = inhibition)” value was -9.77%. With `COc1cccc(C2Nc3ccccc3NC3=C2C(=O)CC(C)(C)C3)c1` (centres undefined) the “activation (negative = inhibition)” value was -1.62%. In the case of `Cc1cc(C)cc(N(CC(=O)NC2CCCC2)C(=O)CNC(=O)c2ccco2)c1`, the “activation (negative = inhibition)” value is reported as 13.6%. In the case of `COc1cccc(C(C(=O)NC2CCCC2)N(CCC(C)C)C(=O)CCC(=O)Nc2cc(C)on2)c1` (centres undefined), the “activation (negative = inhibition)” value is reported as 14.4%. In the case of `OCCC1CN(Cc2nc3ccccc3s2)CCN1C1CCCC1` (centres undefined), the “activation (negative = inhibition)” value is reported as 0.367%. In the case of `COc1ccc(S(=O)(=O)NC(C(=O)NCCc2ccccn2)C(C)C)cc1` (centres undefined), the “activation (negative = inhibition)” value is reported as -1.28%. For `C=CCOC(=O)N1CCN(c2cccc(C(F)(F)F)c2)CC1`, the “activation (negative = inhibition)” value was -2.4%. With `O=C(NC1CCCC1)C(c1ccc(F)cc1)N(C(=O)c1csnn1)c1ccccc1` (centres undefined) the “activation (negative = inhibition)” value was -3.01%. For `CCOc1cc(C(=O)N=c2sccn2C)ccc1OC(F)F`, the “activation (negative = inhibition)” value was 4.68%. For `O=C(COc1ccccc1F)Nc1ccc(-c2nc3ccccc3s2)cc1`, the “activation (negative = inhibition)” value was -14.2%. In the case of `CC1CN(C(=O)c2ccncc2)CC(C)O1` (centres undefined), the “activation (negative = inhibition)” value is reported as 6.29%. With `Cc1cc(C)c2c(N)c(C(=O)Nc3ccc([N+](=O)[O-])cc3)sc2n1` the “activation (negative = inhibition)” value was -1.64%. In the case of `COC(=O)c1ccccc1NC(=O)c1ccc(-c2ccc(Br)cc2)o1`, the “activation (negative = inhibition)” value is reported as -44.9%. In the case of `Cc1ccc(S(=O)(=O)/N=C2\C=C(Nc3cccc(C(=O)O)c3)C(=O)c3ccccc32)cc1`, the “activation (negative = inhibition)” value is reported as -90.7%. For `Fc1ccc(-c2nc3nc4ccccc4nc3n2Cc2ccco2)cc1`, the “activation (negative = inhibition)” value was -83.1%. With `S=C1NCN(CCc2ccccc2)CN1Cc1ccccc1` the “activation (negative = inhibition)” value was -2.18%. With `Nc1ccc(C(=O)Nc2ccccc2N)cc1` the Potency was 8.23 µM (active). With `O=C(CSc1nccn1Cc1ccco1)Nc1ccccc1F` the “activation (negative = inhibition)” value was 10.3%. In the case of `CC(=O)c1c(C)[nH]c(C(=O)Nc2cccc(S(=O)(=O)N(C)C)c2)c1C`, the Potency is reported as 26 µM (active). For `O=C(CSc1nnc(-c2ccccc2)o1)Nc1ccccc1F`, the “activation (negative = inhibition)” value was 10.4%. For `COc1ccc(/C=C\c2onc(C)c2S(=O)(=O)N2CCC(C(=O)NCCC(C)C)CC2)cc1`, the “activation (negative = inhibition)” value was 9.81%. For `CCOC(=O)c1csc(COc2ccc(OC)cc2)n1`, the “activation (negative = inhibition)” value was -4.37%. For `CCC1=[N+](CC(=O)c2ccc(C)cc2)CCn2cccc21`, the “activation (negative = inhibition)” value was -5.44%. With `CCN(CC)S(=O)(=O)c1ccc(NCc2ccccn2)nc1` the “activation (negative = inhibition)” value was -1.71%. In the case of `CC1=C(C(=O)OC2CCCC(C)C2)C(c2ccccc2)NC(=O)N1` (centres undefined), the “activation (negative = inhibition)” value is reported as -65.3%. With `CCCCn1c(CCNC(=O)c2cccs2)nc2ccccc21` the “activation (negative = inhibition)” value was -13.5%. With `COc1ccc(C(c2nnnn2CCc2ccccc2)N2CCN(C3CCCC3)CC2)cc1` (centres undefined) the “activation (negative = inhibition)” value was 0.128%. With `O=C(NCC1CCCO1)C(c1ccc(F)cc1)N(Cc1ccc2c(c1)OCO2)C(=O)c1ccc(CN2CCOCC2)o1` (centres undefined) the “activation (negative = inhibition)” value was -4.06%. For `COc1ccc(C2(CNC(=O)/C=C/c3ccco3)CCCC2)cc1OC`, the “activation (negative = inhibition)” value was 2.65%. In the case of `O=C(NCCSCc1c(F)cccc1Cl)c1ccc(CN2CCOCC2)cc1`, the “activation (negative = inhibition)” value is reported as -51.8%. For `O=C(NC(=S)Nc1ccc(CN2CCCCC2)cc1)c1cc2ccccc2o1`, the “activation (negative = inhibition)” value was 9.7%. For `Brc1ccccc1-c1nnc(CSc2nnc3sc4ccccc4n23)o1`, the “activation (negative = inhibition)” value was -3.13%. For `Cn1c(SCc2ccccc2)nnc1-c1cnccn1`, the “activation (negative = inhibition)” value was 13.7%. With `Cc1ccc(C(=O)c2cn[nH]c2-c2ccccc2O)cc1` the “activation (negative = inhibition)” value was -8.79%. With `NC(=O)C(=O)NN=C1C2CC3CC(C2)CC1C3` the “activation (negative = inhibition)” value was -5.18%. For `CCC(C)(C)NC(=O)C(c1ccc(OC)cc1)N(Cc1cccs1)C(=O)CCC(=O)Nc1cc(C)on1` (centres undefined), the “activation (negative = inhibition)” value was 4.13%.
